Compounds without any hit were thinned out: in the full panel of roughly 79,000, 15% have a hit. Values without a mark were called inactive. Activity calls are given as the source filed them. No stated cut-off is given here; in the data, active means growth inhibition above about 70%; inactive means the rest.
Assay: NCI Yeast Anticancer Drug Screen. Data for the bub3 strain (AID 167)
Details: S. cerevisiae bub3 mutant strain, hits give high values
Description: Growth inhibition of yeast strains with defined genetic alterations is measured as a screen for potential anti-cancer activity. Selected strains with alterations in DNA damage repair or cell cycle control were exposed to compounds and growth inhibition was measured relative to vehicle treated controls. The strain used in this assay is bub3

[1] = at 5.0 µM (retest, dose inferred, filed as 0.5)
[2] = at 50.0 µM (retest, dose inferred, filed as 5.0)

Row | SMILES | growth inhibition (at 1.2 µM) [%] | growth inhibition (at 3.7 µM) [%] | growth inhibition [1] [%] | growth inhibition (at 11.0 µM) [%] | growth inhibition (at 33.0 µM) | growth inhibition [2] | growth inhibition (at 50.0 µM) | growth inhibition (at 100.0 µM)
1 | Oc1ccc2c(c1)C(O)CCCC2 (stereo not given) | -9 | -8 | 30 | -9 | -2% | 96% (active) | 66.2% | 35%
2 | Cc1ccc2c3ccc4c(c3n(C)c2c1)C(=O)C=CC4=O | -14 | -1 | 43 | -11 | 16% | 80% (active) | 61.2% | 56%
3 | OC(/C=C/c1ccccc1)(Cc1cc(-c2ccccc2)n[nH]1)c1ccccc1 (stereo not given) | 3 | 3 | -10 | 2 | 7% | 98% (active) | 99.2% (active) | 6%
4 | CCCCCCCCCCCCCCCCCC(=O)NCCCN(C)C | 4 | 6 | 42 | 1 | 98% (active) | 95% (active) | 92.2% (active) | 98% (active)
5 | c1ccc(CCN2CCc3ccccc3C2)cc1 | -1 | -1 | 24 | 7 | 21% | 74% (active) | 56.8% | 40%
